CCHF vOTU inh: CCHFV vOTU protease inhibition; hit rate 0.55% among 370,000; inhibition, % at 11.5 µM; Pep-AMC fluorescence; in the data active = inhibition above about 30%; note: 0% = vehicle wells with enzyme and 100% = no enzyme wells
RecA splice inh: blocks M. tuberculosis RecA intein splicing; P9WHJ3; cell-free RecA intein splicing, fluorescence; inhibition, % (test concentration not listed); hit rate 0.75% among 290,000; in the data active = inhibition above about 30%;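 note: 0% = vehicle wells and 100% = reference inhibitor control wells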
GDH-TPI counter-1: counter-screen for M. tuberculosis FBA inhibitors: GDH-TPI coupled enzymes. GDH-TPI coupled enzyme counterscreen, NADH absorbance. inhibition, % at 4.8 µM. hit rate 1.2% among 360,000. AID 588335; in the data active = inhibition above about 30%;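 note: 0% = DMSO wells and 100% = wells lacking the enzyme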
Mtb FBA inh: inhibitors of M. tuberculosis fructose-bisphosphate aldolase. P9WQA3. purified M. tuberculosis FBA, fluorescence read-out. inhibition, % at 1 µM. hit rate 2.3% among 360,000. AID 588726;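 note: 0% = vehicle and 100% = reference inhibitor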
Mtb FBA confirm: Mtb FBA inhibition, confirmed; shares compounds with Mtb FBA inh; purified M. tuberculosis FBA, fluorescence read-out; inhibition, % at 1 µM; hit rate 78% among 5,600; AID 651616;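 note: 0% = vehicle wells and 100% = reference inhibitor wells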
GDH-TPI counter-2: counter-screen for M. tuberculosis FBA inhibitors: GDH-TPI coupled enzyme inhibition | inhibition, % at 1 µM | GDH-TPI coupled enzyme counterscreen, fluorescence | AID 652141 | hit rate 81% among 5,600 | shares compounds with Mtb FBA inh; in the data active = inhibition above about 10%
The depositor's hits bear a star. An excerpt weighted towards active compounds, which were near 4.2% of everything screened. Cut-off read from the data, not from the text of the source, unless noted: active = inhibition above about 27%; inactive = the rest.

How did O=C(Nc1nc2ccccc2s1)c1cc2c(s1)-c1ccccc1OC2 do in these assays?
CCHF vOTU inh: -6; RecA splice inh: -15; GDH-TPI counter-1: 2; Mtb FBA inh: 6

Results for CC1(C)Oc2ccc3ccc(=O)oc3c2/C(=C/NNC(N)=S)C1=O ?
CCHF vOTU inh: -30; RecA splice inh: -2; GDH-TPI counter-1: 14; Mtb FBA inh: 28*; Mtb FBA confirm: active; GDH-TPI counter-2: 197*

How did O=C(c1cccc(Cl)c1)N1CCN(c2ccc(N3CCOCC3)nn2)CC1 do in these assays?
CCHF vOTU inh: -46; RecA splice inh: -7; GDH-TPI counter-1: 9; Mtb FBA inh: 24

Results for Cc1ccccc1S(=O)(=O)N(C)C[C@@H]1OCc2ccccc2-c2c(n(C)c3ccccc23)C(=O)N([C@H](C)CO)C[C@@H]1C ?
CCHF vOTU inh: 5; GDH-TPI counter-1: 16; Mtb FBA inh: 3

Results for COc1cc(/C=C(\C#N)C(=O)NCC2CCCO2)ccc1O (stereo not given) ?
CCHF vOTU inh: 1; RecA splice inh: 2; GDH-TPI counter-1: 2; Mtb FBA inh: -20

How did C=CCc1cccc(C=Nc2cccn3cc(-c4ccccc4)nc23)c1O do in these assays?
CCHF vOTU inh: -60; RecA splice inh: -21; GDH-TPI counter-1: 9; Mtb FBA inh: 39*; Mtb FBA confirm: active; GDH-TPI counter-2: 176*

Results for CC1CN(Cc2c(O)ccc3c2oc(=O)c2ccccc23)CC(C)O1 (stereo not given) ?
CCHF vOTU inh: 20; RecA splice inh: -7; GDH-TPI counter-1: 17; Mtb FBA inh: 5

How did CCn1cc(C2C(C(=O)Nc3cc(C)ccn3)=C(C)NC3=C2C(=O)CC(C)(C)C3)c(C)n1 (stereo not given) do in these assays?
CCHF vOTU inh: -34; RecA splice inh: -20; GDH-TPI counter-1: 8; Mtb FBA inh: 52*; Mtb FBA confirm: 104*; GDH-TPI counter-2: 85*

How did COC(=O)CCCN1C(=O)c2cccc3cccc(c23)C1=O do in these assays?
CCHF vOTU inh: -30; RecA splice inh: 2; GDH-TPI counter-1: 7; Mtb FBA inh: 35*; Mtb FBA confirm: 129*; GDH-TPI counter-2: 111*

Results for Cc1ccc(CSCC(=O)N(C)CC(=O)Nc2ccc(Cl)c(Cl)c2)cc1 ?
CCHF vOTU inh: 11; RecA splice inh: 5; GDH-TPI counter-1: 2; Mtb FBA inh: -2

Results for CCOC(=O)C1CCCN(S(=O)(=O)CCNC(=O)c2ccc3c(c2)OCO3)C1 (stereo not given) ?
CCHF vOTU inh: -4; RecA splice inh: -2; GDH-TPI counter-1: -6; Mtb FBA inh: 0

What do the screens show for `CCOC(=O)c1c(NC(=O)CSc2nc3cc(Cl)ccc3s2)sc(C(C)=O)c1C`?
CCHF vOTU inh: -10; RecA splice inh: 3

How did O=C(O)c1ccc(-c2ccccc2)[nH]c1=O do in these assays?
CCHF vOTU inh: 4; RecA splice inh: 0; GDH-TPI counter-1: 19; Mtb FBA inh: 106*; Mtb FBA confirm: active; GDH-TPI counter-2: active

How did CC1(Oc2ccccc2)CCN(Cc2ccc(-c3ccccn3)cc2)C1 (stereo not given) do in these assays?
CCHF vOTU inh: 4; GDH-TPI counter-1: 10; Mtb FBA inh: 0

Results for O=C(CSc1nnc(-c2cccs2)n1Cc1ccco1)Nc1ccc(OCc2ccccc2)cc1 ?
CCHF vOTU inh: 13

How did COc1ccc2[nH]c(C(=O)O)c(CCC(=O)O)c2c1 do in these assays?
CCHF vOTU inh: -9; RecA splice inh: 2; GDH-TPI counter-1: -1; Mtb FBA inh: 42*; Mtb FBA confirm: 78*; GDH-TPI counter-2: 59*

How did CCCCCCC12Cc3cc(OC)c(OC)cc3C(O1)C1=C(O2)C(C)(C)CCC1=O (stereo not given) do in these assays?
CCHF vOTU inh: -2

Results for Cc1cc(NCCN2CCOCC2)n2c(nc3ccccc32)c1C#N ?
CCHF vOTU inh: -45; RecA splice inh: -126; GDH-TPI counter-1: 6; Mtb FBA inh: 58*; Mtb FBA confirm: 104*; GDH-TPI counter-2: 81*

What do the screens show for `Cc1cc(C=O)c(C)n1-c1ccc(N2CCCCC2)c([N+](=O)[O-])c1`?
CCHF vOTU inh: 5; RecA splice inh: 6; GDH-TPI counter-1: 2; Mtb FBA inh: -2
